Data on 45 molecules can be found in PubChem BioAssay AID434970 (Sanford-Burnham Center for Chemical Genomics, 2010).

Molecules are shown by their SMILES. The campaign covered roughly 11,000 compounds. About 310 (2.8%) were called active. Rule as the data show it: active = activity change below about -85%; inactive = the rest. The entries come from a sample that favours actives as a whole.

This experiment relates to intestinal alkaline phosphatase [Mus musculus]. Kind of experiment: activators of mouse IAP, confirmation, biochemical, luminescence, single concentration (AID 434970). As to conditions: purified mouse IAP, CDP-Star luminescence, 30 min, at 10 µM; activation factor: measured here: IAP activation factor, stronger effect = higher value; activity change, negative = activation: stronger effect = lower value.
For the molecule `O=C(CCCOc1ccccc1)Nc1nnc(C2CCCO2)s1` (stereo not given), the activation factor is 1.01 and the activity change, negative = activation is -1.15% (inactive).

`O=C(Nc1cccc(-c2cccc(Cl)c2)c1)C1CCN(C2CCC2)CC1`: the activation factor amounted to 3.94 and the activity change, negative = activation is -294% (active).

On to `COc1ccccc1CN1CCC(n2nccc2NC(=O)CCCc2ccccc2)CC1`, for which the activation factor stood at 2.08 and the activity change, negative = activation was -108% (active).

Take `COc1ccc(C2NCCO2)cc1OC` (stereo not given): the activation factor was 0.954 and the activity change, negative = activation was 4.65% (inactive).

As for `COc1ccc2cc(C[C@@H]3CC[C@@H](CNC(N)=O)O3)ccc2c1`, the activation factor amounted to 0.994 and the activity change, negative = activation is 0.55% (inactive).

For `COc1cccc(NC(=O)Nc2ccc(C)c(Cl)c2)c1`, the activation factor came out at 2.17 and the activity change, negative = activation is -117% (active).

Turning to `O=C(Nc1ccc(Cl)cc1)C1CC(=O)n2c(nc3ccccc32)N1` (stereo not given), the activation factor amounted to 2.06 and the activity change, negative = activation was -106% (active).

With `Cc1cc(C)cc(NC(=S)NCCN(C2CCCCC2)C2CCCC2)c1`, the activation factor worked out at 1.28 and the activity change, negative = activation is -28.3% (inactive).

Consider `CN(c1cccc(NC(=O)Nc2ccc(Cl)cc2)c1)S(C)(=O)=O`, for which the activation factor turned out to be 1.91 and the activity change, negative = activation was -91.2% (inactive).

For the molecule `Cc1cc(C(F)F)nn1CC(=O)N1CCSCC1`, the activation factor was 0.984 and the activity change, negative = activation is 1.65% (inactive).

As for `Cc1ccc(C2=NN3C(C(=O)c4ccccc4)Oc4ccccc4C3C2)cc1` (stereo not given), the activation factor was 0.916 and the activity change, negative = activation was 8.35% (inactive).

With `O=c1[nH]c2ccc(S(=O)(=O)Nc3ccc(-c4nnc5n4CCCCC5)cc3)cc2o1`, the activation factor came to 0.87 and the activity change, negative = activation was 13% (inactive).

As for `C=C(C)c1cccc(C(C)(C)NC(=O)Nc2ccc(C(N)=O)cc2)c1`, the activation factor came out at 2.18 and the activity change, negative = activation is -118% (active).

Regarding `CC(CNC(=S)Nc1cc(F)cc(F)c1)CSc1ccc(Cl)cc1` (stereo not given), the activation factor was determined as 1.3 and the activity change, negative = activation was -29.9% (inactive).

Turning to `O=C(COc1c(F)c(F)cc(F)c1F)NC(=O)NC1CCCC1`, the activation factor was determined as 1.08 and the activity change, negative = activation was -7.8% (inactive).

Turning to `CN(C)C(=O)CCc1ccc2c3c([nH]c2c1)[C@]1(C)[C@@H](C(=O)N2CCOCC2)C[C@H](CC(=O)NCCc2ccccn2)C(=O)N1CC3`, the activation factor was 1.02 and the activity change, negative = activation was -2.25% (inactive).

With `O=P(OC1CCS(=O)(=O)C1)(c1ccccc1)c1ccccc1` (stereo not given), the activation factor is 0.921 and the activity change, negative = activation was 7.85% (inactive).

`O=C(Nc1nccs1)C1CC2CCC1C2` (stereo not given): the activation factor stood at 1.01 and the activity change, negative = activation was -0.6% (inactive).

As for `COc1cccc(NC(=O)NC2CCN(Cc3nnnn3Cc3ccc4c(c3)OCO4)CC2)c1`, the activation factor was determined as 1.58 and the activity change, negative = activation is -58.1% (inactive).

Consider `S=C(NCCCc1ccccc1)Nc1ccc(Br)cc1`, for which the activation factor came to 1.72 and the activity change, negative = activation was -71.9% (inactive).

Regarding `Cc1ccc2c(c1)N(CCC(=O)NCc1cccs1)C(=O)C(C)O2` (stereo not given), the activation factor came to 1.03 and the activity change, negative = activation is -2.7% (inactive).

With `Cc1ccc(CN2CCC(C(=O)Nc3cccc(-c4cccc(F)c4)c3)CC2)o1`, the activation factor was found to be 1.48 and the activity change, negative = activation was -48.2% (inactive).

With `Cc1ccc(C(=O)NC(C)c2nc3ccccc3n2CC(=O)Nc2c(C)cc(C)cc2C)cc1` (stereo not given), the activation factor came to 1.1 and the activity change, negative = activation is -10.2% (inactive).

As for `CCC(=O)N1c2ccccc2NC2=C(C(=O)CCC2)C1c1ccc(N(C)C)cc1` (stereo not given), the activation factor turned out to be 1.18 and the activity change, negative = activation was -18.3% (inactive).

Regarding `CC(=O)c1sc(Nc2nc(C)cc(C)n2)nc1C`, the activation factor is 0.928 and the activity change, negative = activation was 7.2% (inactive).

As to `COc1ccc(OC)c(NC2=NC3(CCCC3)N=C(N)N2)c1`, the activation factor was 1.22 and the activity change, negative = activation is -21.9% (inactive).

On to `CCOC(=O)c1c(C)[nH]c(C(=O)CSc2nnc(CC(C)c3ccccc3)o2)c1C` (stereo not given), for which the activation factor amounted to 0.943 and the activity change, negative = activation is 5.7% (inactive).

Consider `CCNS(=O)(=O)c1ccc(NC(=O)Nc2cccc(C(F)(F)F)c2)cc1`, for which the activation factor was 1.77 and the activity change, negative = activation is -76.7% (inactive).

Consider `COc1ccc(NC(=O)Nc2ccc3c(c2)C(=O)N([C@H](C)CO)C[C@H](C)[C@@H](CN(C)C(=O)Nc2ccc(OC)cc2)O3)cc1`, for which the activation factor worked out at 1.6 and the activity change, negative = activation is -60% (inactive).

Consider `O=C(Nc1ccc(Cl)cc1)NC1CCCCC1Cc1ccco1` (stereo not given), for which the activation factor was 2.11 and the activity change, negative = activation is -111% (active).

As to `Cc1ccc(C(=O)NC(Cc2ccc(C(C)(C)C)cc2)C(=O)O)cc1` (stereo not given), the activation factor is 1.03 and the activity change, negative = activation is -3.5% (inactive).

`CCOc1ccc(-c2nnc(-c3cccnc3)o2)cc1OCC`: the activation factor turned out to be 0.916 and the activity change, negative = activation is 8.35% (inactive).

Turning to `CC(NC(=S)NCc1ccc(F)cc1)C12CC3CC(CC(C3)C1)C2` (stereo not given), the activation factor is 4.19 and the activity change, negative = activation was -319% (active).

With `Cc1noc(C)c1S(=O)(=O)Nc1ccc(C(=O)NC2CCCCCC2)cc1`, the activation factor was found to be 1.07 and the activity change, negative = activation is -7.15% (inactive).

For the molecule `Cc1nn(Cc2ccc(Cl)c(Cl)c2)c(C)c1NC(=O)c1cn(-c2ccccc2)nc1-c1ccccc1`, the activation factor was 2.62 and the activity change, negative = activation was -162% (active).

For `CCc1ccc(NC(=O)Nc2cccc(OC)c2)cc1`, the activation factor worked out at 1.62 and the activity change, negative = activation was -62.5% (inactive).

For `S=C(NCCN(C1CCCCC1)C1CCCC1)Nc1cccc(Cl)c1`, the activation factor was found to be 1.69 and the activity change, negative = activation is -68.5% (inactive).

In the case of `CCOC(=O)c1c(NC(=O)CSc2nnc(CNc3ccc(F)cc3)o2)sc(C(C)=O)c1C`, the activation factor was determined as 0.797 and the activity change, negative = activation was 20.2% (inactive).

As for `O=C(CN1CCCCCC1)Nc1ccccc1F`, the activation factor is 0.954 and the activity change, negative = activation was 4.6% (inactive).

Consider `O=C(NCc1cccc2ccccc12)Nc1ccccc1`, for which the activation factor amounted to 1.74 and the activity change, negative = activation was -74.1% (inactive).

For `N#C/C(=C1/CCCCCN1)c1nc2ccccc2[nH]1`, the activation factor is 1.08 and the activity change, negative = activation is -7.65% (inactive).

On to `C#CCOCCOCCOCCNc1nc(N2CCN(C(=O)CCCCCCCCCCNC(=O)[C@H]([C@@H](C)CC)n3cc(CCCCCN)nn3)CC2)nc(N2CCN(C(=O)CCCCCCCCCCNC(=O)[C@H](CCCCN)n3cc(CCCC(=O)O)nn3)CC2)n1`, for which the activation factor was 3.22 and the activity change, negative = activation is -222% (active).

Regarding `COc1ccc(NC(=O)N(C)C[C@H]2Oc3ccc(NC(=O)NC4CCCCC4)cc3C(=O)N([C@H](C)CO)C[C@@H]2C)cc1`, the activation factor was determined as 1.61 and the activity change, negative = activation is -60.9% (inactive).

As to `CC(Oc1ccc(Br)cc1)C(=O)N1CCc2ccccc21` (stereo not given), the activation factor was determined as 1.16 and the activity change, negative = activation is -16.1% (inactive).

Take `O=C(Nc1ccc(Cl)c(C(F)(F)F)c1)NC1CC2CCCC(C1)N2Cc1ccccc1` (stereo not given): the activation factor amounted to 7.69 and the activity change, negative = activation is -669% (active).
